Assay outcomes deposited in PubChem by National Center for Advancing Translational Sciences (NCATS).
In the library only some 11% were active in any assay of this set; here they are far more common.
Pf growth 48h = P. falciparum growth inhibition at 48 hours (one generation). P. falciparum luciferase growth in erythrocytes, 48 h. 5.9% of 310,000 active. Potency, µM (top dose mostly 28.7 µM), inactives show at the top dose activity change, negative = inhibition, most hits filed as inhibitors
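Here the parasites carry a stable luciferase gene and grow inside erythrocytes in Albumax-based RPMI medium with compound for one erythrocytic cycle. Activity is scored as loss of luminescent signal.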
HCV inh = inhibitors of hepatitis C virus infection. Huh7.5.1 HCVcc-Cre infection, luciferase reporter, 44 h. 3.4% of 340,000 active. AID 651820. Potency, µM (top dose mostly 41.8 µM), without a hit: top-dose activity change, negative = inhibition, most hits filed as inhibitors
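Seed cells (1,000/well) for 4 h; treat with compound and infect with HCVcc-Cre, moi about 0.5. Incubate 44 h, then detect luciferase activity.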
Pf growth 96h = P. falciparum growth inhibition at 96 hour, primary screen for plastid delayed-death inhibitors; P. falciparum luciferase reporter growth, 96 h; Potency, µM (series often up to 28.7 µM), inactives show top-dose activity change, negative = inhibition, most hits filed as inhibitors; 6.9% of 320,000 active
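Erythrocytes infected with luciferase-expressing P. falciparum were dispensed at 2% hematocrit and 0.05% parasitemia (final), then incubated with compounds 96 hours at 37 C in 5% CO2. Luminescence after detection reagent addition reported growth.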
AMA1 RON2 block = disrupts binding of P. falciparum AMA1 to RON2. 0.2% of 360,000 active. AlphaScreen AMA1-biotinylated RON2 peptide binding. Potency, µM (highest dose often 58.2 µM), for inactives: top-dose activity change, negative = inhibition, hits mostly inhibitors;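 also: 0% = vehicle wells and -100% = peptide control; nearly all actives have a fitted effect of over 45% in size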
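AMA1 (3D7) with his tag at 25 nM final met compounds first, then biotinylated RON2 peptide at 25 nM; detection used donor plus acceptor beads, 10 µg/mL apiece, read by AlphaScreen after 30 min at room temperature.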
* marks the source's active call; other numbers are inactive results; ? = inconclusive; . = no result given; ! = not active in a repeat; [ ] = dose if it differs, or a comment. Calls follow the shape of the dose curve; as a rule, active = well fitted curve in the direction sought with a large enough effect; inconclusive = small, poorly fitted or top-dose-only effect, or another doubt; inactive = no such curve, though single readings can be large; an effect the other way counts as inactive or inconclusive. Unless noted, % is scaled to controls: 0 for no effect and ±100 for the full control effect; potency is read from the fitted curve at half-maximal effect.

SMILES | Pf growth 48h | HCV inh | Pf growth 96h | AMA1 RON2 block
C=C1C(n2cnc3c(=O)[nH]c(N)nc32)C[C@H](O)[C@H]1CO (some centres undefined) | ? | . | 6.01µM* | .
CCc1ccccc1NC(=O)C1CCN(S(=O)(=O)c2ccc3c(c2)N(C(C)=O)CCO3)CC1 | 5.2% | ? | ? | -0.9%
CCOc1cc(CNCCO)cc(Br)c1OCc1ccccc1Cl | 10.4µM* | 8.91µM* | 11.7µM* | 23.5%
CC12CC3CC(C)(C1)CC(N)(C3)C2 | ? | 20.0% | 6.75µM*! | -0.1%
COc1cccc(-c2sc3ccc(OC)cc3c2-c2ccc(O)cc2)c1 | ? | ? | ? | 1.2%
Nc1nn(-c2ccccc2Cl)cc1-c1nn[nH]n1 | -8.9% | ? | 5.4% | 5.1%
O=C(Cn1c2ccccc2c(=O)c2ccccc21)N/N=C/c1cc([N+](=O)[O-])ccc1N1CCCCCC1 | 9.1% | 2.51µM* | 22.5% | 26.3%
COc1ccccc1NS(=O)(=O)c1cccc(NC(=O)CCNC(=O)c2ccccc2OC)c1 | 9.28µM* | ? | 11.7µM* | 4.4%
CCC1Sc2ccc(S(=O)(=O)CCC(=O)Nc3cccc(Br)c3)cc2NC1=O (centres undefined) | 20.5% | 3.4% | ? | -15.7%
O=C(CN(C(=O)c1csnn1)c1cccc(C(F)(F)F)c1)NC1CCCC1 | 1.5% | -10.8% | 21.9% | -12.7%
CCC1CCc2sc(C(=O)O)cc2C1 (centres undefined) | 6.3% | 11.3% | 3.29µM* | 0.4%
Nc1c(C(=O)NCc2ccccc2)nnn1Cc1ccccc1 | . | 15.7% | -30.0% | 2.3%
COc1ccc(-c2cc(C(=O)N3CCN(c4ccccc4)CC3)c3ccccc3n2)cc1OC | ? | ? | . | -1.7%
Cc1ccc(S(=O)(=O)C[C@@H]2OC[C@H](C(C)C)N2S(=O)(=O)c2ccc(C)cc2)cc1 | . | . | . | 1.0%
CCOc1ccc(CN2CCN(Cc3[nH]c4ccccc4c3C)CC2CCO)cc1 (centres undefined) | ? | ? | 10.4µM* | -12.4%
Cc1ccc(/C=C2\CCCC3=C2NC(=S)NC3c2ccc(C)cc2)cc1 (centres undefined) | -8.3% | -27.2% | ? | 6.3%
COc1ccc(C(CNC(=O)c2cccc(S(=O)(=O)Nc3ccccc3OC)c2)N2CCCC2)cc1 (centres undefined) | ? | -16.2% | 13.1µM* | 40.0%
O=C(COc1ccc([N+](=O)[O-])cc1Cl)NCCN1C(=O)CSC1=O | . | -3.7% | . | 2.0%
CCc1cccc(NC(=O)NC(=O)Cn2nnc(C(=O)OC)c2C(=O)OC)c1 | 19.0% | 14.0% | ? | -9.7%
C#CCOCCOCCOCCNc1nc(N2CCN(C(=O)CCCCCCCCCCNC(=O)[C@H](CCCCN)n3cc(CCO)nn3)CC2)nc(N2CCN(C(=O)CCCCCCCCCCNC(=O)[C@H](CCCCN)n3cc(CCO)nn3)CC2)n1 | 4.15µM* | 7.9% | 7.38µM* | -19.0%
Cc1ccc(N=Nc2ccc(O)c3ncccc23)cc1C | ? | ? | ? | 82.8%
Cc1cccc(NC(=O)c2cc(-c3cccnc3)nc3c(C)cccc23)n1 | 11.1% | ? | 4.65µM* | 28.5%
Cc1nn(-c2ccccc2)c(C)c1-c1nnc(C(F)(F)F)o1 | 16.0% | -11.2% | 25.2% | 42.9%
Cc1cc(C(=O)Nc2c(F)c(F)c(F)c(F)c2F)n(-c2ccccc2)n1 | 7.0% | ? | ? | 0.2%
CCN1CCN(CCNC(=O)c2cc(Cl)c(NC(=O)C3=C(C)OCCS3)cc2OC)CC1 | 0.0% | ? | -20.0% | -2.5%
Cc1ccnc(N/C=C(\C#N)c2nc(-c3cccc(Br)c3)cs2)c1 | 11.7µM* | ? | 2.94µM* | -10.1%
C#CCOCCOCCOCCNc1nc(N2CCOCC2)nc(N2CCN(C(=O)[C@H](Cc3cc4ccccc4[nH]3)n3cc([C@@H](N)CC(C)C)nn3)CC2)n1 | 2.33µM* | -2.8% | 4.15µM* | -8.0%
O=C(Nc1nnc(CSCc2ccccc2F)s1)c1cccc([N+](=O)[O-])c1 | 18.7% | 0.6% | 13.1µM* | 41.6%
O=C(Nc1ccc2c(c1)OCCO2)C(c1ccncc1)n1c(=O)c(-c2cc3ccccc3[nH]2)nc2ccccc21 (centres undefined) | . | . | . | 34.7%
O=C(O)c1cnc(-c2ccccc2)nc1Oc1ccccc1 | 4.1% | 3.55µM* | 27.0% | 13.5%
